# Experimental data: PubChem BioAssay AID1671190 (National Center for Advancing Translational Sciences (NCATS), 2021)
# In all, about 580,000 compounds went through this assay and about 6,100 (1.1%) were called active. Entries that show only a call come without a potency. Not shown: some 15% with an inconclusive outcome. The sample holds actives, similar compounds and a random draw of the others, so the mix is not that of the screen. Values without a mark were called inactive. The call rests on the fitted dose curve; in most records, active means well fitted inhibition curve with a large enough effect; inconclusive means small, poorly fitted or top-dose-only effect, or another doubt; inactive means no such curve, though single readings can be large or run the other way.
# Target: Polyunsaturated fatty acid lipoxygenase ALOX12 (Homo sapiens) (UniProt P18054)
# Sequence (P18054 whole entry, looked up): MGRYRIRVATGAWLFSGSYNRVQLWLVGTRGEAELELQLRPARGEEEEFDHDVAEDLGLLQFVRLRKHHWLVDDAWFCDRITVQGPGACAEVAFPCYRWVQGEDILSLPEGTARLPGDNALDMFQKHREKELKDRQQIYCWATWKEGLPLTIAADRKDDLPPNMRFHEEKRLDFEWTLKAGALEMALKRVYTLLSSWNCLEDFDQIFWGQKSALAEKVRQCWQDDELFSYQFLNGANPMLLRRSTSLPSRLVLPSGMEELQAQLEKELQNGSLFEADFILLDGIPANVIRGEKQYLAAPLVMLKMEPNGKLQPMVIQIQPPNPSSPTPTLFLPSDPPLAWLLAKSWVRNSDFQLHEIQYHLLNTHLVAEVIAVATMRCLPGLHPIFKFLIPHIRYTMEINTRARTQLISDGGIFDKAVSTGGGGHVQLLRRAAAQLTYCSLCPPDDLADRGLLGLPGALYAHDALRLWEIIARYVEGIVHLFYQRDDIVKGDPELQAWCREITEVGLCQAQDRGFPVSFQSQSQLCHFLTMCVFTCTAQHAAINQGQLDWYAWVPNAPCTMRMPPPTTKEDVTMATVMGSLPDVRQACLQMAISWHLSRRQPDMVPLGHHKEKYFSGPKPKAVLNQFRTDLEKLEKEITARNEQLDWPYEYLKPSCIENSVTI
# Assay: Primary qHTS assay for inhibitors of human arachidonate 12S-lipoxygenase (ALOX12): Round 2
# Details: purified 12hLO, xylenol orange hydroperoxide absorbance; series mostly up to 108 µM
# Excerpt: Assay Provider: Theodore R. Holman Ph.D. University of California, Santa Cruz, California Human lipoxygenase 12hLO is a member of the closely related lipoxygenase family of enzymes which catalyze the site-specific oxidation of arachidonic acid to various hormone precursor molecules and as such is a candidate for drug development in a variety of disease areas, such as cancer and inflammation. Inhibition of 12hLO activity was screened by utilizing arachidonic acid as a substrate. The extent of hydroperoxide product formation was measured by a secondary chromogenic reaction in which xylenol orange (XO, Sigma-Aldrich, cat. number 39,818-7) reacts with the ferric ions produced from the reaction between the hydroperoxide and ferrous ions. The Fe (III)-XO complex is characterized with red-shifted absorbance at 560 nm. A purified preparation of human 12hLO was supplied by Dr. Holman laboratory, University of California, Santa Cruz.
# PROTOCOL TABLE SEQUENCE No. (e.g., 1, 2, 3, etc.); […] (e.g., Cells, Incubation, Reagent, etc.); VALUE; DESCRIPTION 1; Enzyme; 3 uL; 150 nM 12hLO enzyme solution dispensed in 1536-well Greiner black, clear bottom plates. 2; Compound; 23 nL; compounds and controls were added. 3; Incubate; 15 min; room temperature. 4; Substrate; 1 uL; 40 uM arachidonic acid (final concentration). 5; Incubate; 30 min; room temperature. 6; Reagent; 4 uL; Fe-XO solution was added to each well. 7; Incubation; 30 min; room temperature 8; Detector; absorbance; Read 1 at 405 nm absorbance using ViewLux (Perkin-Elmer) CCD imager. 9; Detector; absorbance; Read 2 at 573 nm absorbance using ViewLux (Perkin-Elmer) CCD imager. NOTES (numbers refer to sequence above) 1; 150 nM 12hLO (final concentration) in buffer solution (25 mM Hepes, 0.01% Triton X-100, pH 7.0) was dispensed in columns 1, 2, 5-48. Column 1 is neutral (100% activity). Buffer only was dispensed in columns 3 and 4 as no enzyme negative controls. The plates were covered with metal lids with gas-exchange holes. 2; Compounds were pin transferred via a Kalypsys Pin Tool (Wako USA) in column 5-48. Control compound was transferred in column 2, titration of nordihydroguaiaretic acid (NDGA, Sigma-Aldrich, N5023) with top concentration of 20 mM in DMSO then 1:3 dilution in duplicate. Dilution factor of 23 nL into 4 uL final assay volume. 3; Covered assay plates were incubated for 15 min at room temperature. 4; Substrate was added to start the reaction; 40 uM arachidonic acid (Sigma-Aldrich, St. Louis, MO) was dispensed throughout the plate. 6; Chromogenic detection reagent solution (divalent iron/xylenol orange, Fe-XO) was added to each well: 200 uM xylenol orange, 300 uM ferrous ammonium sulfate prepared freshly in 50 mM sulfuric acid. 8, 9; Two absorbance readouts were obtained at 405 nm and at 573 nm using a ViewLux high-throughput CCD plate imager (Perkin-Elmer). The 573 to 405 (Read 2 / Read 1) absorbance ratio was used to compute reaction progress.
# Potency means the concentration at half of the fitted maximal effect.
SMILES,Potency,"activity change, negative = inhibition"
COc1cc2c(cc1-c1ccncc1)NC(=O)C21CCN(C(C)=O)CC1,inactive,–
CCOCCc1c(O)[nH]c(=S)[nH]c1=O,14.1 µM (active),–
COc1ccc(CC(=O)N2CCN(CC(=O)NC(N)=O)CC2)cc1,inactive,–
c1ccc2sc(N3CCNCC3)nc2c1,inactive,–
COc1cc2c(cc1OCc1ccccc1)NC(=O)C21CCN(CCC(C)C)CC1,inactive,–
Cc1nc(-c2ccc(N(C)C)cc2)cc([C@H]2CN3CC[C@H]2C[C@@H]3CNC(=O)C2CCC2)n1,inactive,–
O=c1oc2ccccc2c(O)c1C(c1ccccc1O)c1c(O)c2ccccc2oc1=O,inactive,–
COc1cccc(N2C(=O)NC(=O)/C(=C\c3ccc([N+](=O)[O-])s3)C2=O)c1,44.7 µM (active),–
Cc1noc(C)c1CC(=O)N1[C@H]2CC[C@@H]1c1cnc(-c3ccccc3)nc1C2,inactive,–
CCC(CC)c1cc([C@H]2CN3CC[C@H]2C[C@@H]3CNS(=O)(=O)Cc2ccccc2)nc(-c2ccncc2)n1,inactive,–
COc1ccccc1-c1ccc(N2CC3CC(C2)c2cccc(=O)n2C3)nn1 (stereo not given),inactive,–
c1cncc(CNC2=NCCC2)c1,inactive,–
O=C(NCc1ccccc1)[C@H]1CN2CCC1C[C@@H]2Cn1cc(-c2ccc(F)cc2)nn1 (stereo not given in full),inactive,–
Cc1cc(C)c2[nH]c(C(=O)N3CCC(C#N)(c4ccccc4)CC3)c(C)c2c1,inactive,–
COc1ccccc1-c1cc([C@H]2CN3CC[C@H]2C[C@@H]3CNCc2cccc(C#N)c2)n(C)n1,inactive,–
CCC(=O)CC(c1ccc([N+](=O)[O-])cc1)c1c(O)c2ccccc2oc1=O (stereo not given),inactive,–
Cc1ccc2c(n1)N(C)[C@H](CO)CCN(C1CCCC1)C2,inactive,–
N#Cc1cccc(NC(=O)NC[C@H]2C[C@@H]3CCN2C[C@@H]3CN2CCN(c3ncccn3)CC2)c1,inactive,–
C=C(C)C1(CCCC)C(=O)NC(=S)NC1=O,44.7 µM (active),–
O=[S+]1([O-])NC2(CCN(CC3CCOCC3)C2)COc2ccncc21 (stereo not given),–,3.45% [at 6.33 µM]
Cc1ncc2c(n1)C[C@@H]1CC[C@H]2N1S(=O)(=O)c1ccc(F)cc1,inactive,–
Cn1nc(-c2cccs2)cc1[C@H]1CN2CC[C@H]1C[C@@H]2CNC(=O)Nc1ccccc1,inactive,–
COc1cc2c(cc1OC1CCCC1)NC(=O)C21CCN(c2nccs2)CC1,inactive,–
CC(C)(C)c1nc(CN2CCC3(CC2)C(=O)Nc2ccccc23)no1,inactive,–

SMILES,Potency,"activity change, negative = inhibition"
Cc1nn(Cc2ccccc2Cl)c(Cl)c1C(=O)OC(C(=O)NC(N)=O)C(C)C (stereo not given),inactive,–
O=C1CC2CCN(Cc3cccnc3)CC2CCN1 (stereo not given),–,6.21% [at 12.5 µM]
O=c1c2ccccc2nc(/C=C/c2ccc(F)cc2)n1-c1ccccc1O,inactive,–
C=CCN1C(=O)NC(=O)/C(=C/c2ccc(OCC(=O)Nc3ccc(C)cc3)cc2)C1=O,39.8 µM (active),–
C=CCN(C)C[C@H]1CN2CC[C@H]1C[C@@H]2CNC(=O)Nc1cccc(SC)c1,inactive,–
CCC(=O)c1ccc(OCC(=O)N2CCN(CC(=O)Nc3ccc(C)cc3)CC2)cc1,inactive,–
CN(Cc1ccccc1)C[C@H]1CN2CC[C@H]1C[C@@H]2CNC(=O)Nc1ccsc1,inactive,–
CC(=O)NCC1=C(c2ccc3ccccc3c2)C[C@@H]2CC[C@H]1N2Cc1ccco1,28.2 µM (active),–
CC1CNCCN1c1ccc(Cl)cc1 (stereo not given),inactive,–
O=C1NC(=O)N(c2ccccc2)C(=O)/C1=C/c1ccc([N+](=O)[O-])s1,39.8 µM (active),–
Cc1cc(C)cc(CN2CCC3(CCNCC3)C2)c1,inactive,–
Cc1ccc(C(c2c(O)c3ccccc3oc2=O)c2c(O)c3ccccc3oc2=O)cc1,12.6 µM (active),–
COc1cccc(Nc2cc3c(cn2)CN(C)CCN3C)c1,inactive,–
COc1ccc(-c2cc([C@H]3CN4CC[C@H]3C[C@@H]4COC(=O)NC(C)C)nc(C)n2)cc1,inactive,–
C#C[C@H]1CN2CC[C@H]1C[C@@H]2COC(=O)Nc1cc(OC)cc(OC)c1,50.1 µM (active),–
CC(C)C(=O)N1CCC2(CC1)NCc1ccccc1-n1ccnc12,inactive,–
COc1ccc(CC(=O)N2C[C@@H]3CC[C@H](C2)N(CC2CCC2)C3)c(OC)c1,inactive,–
O=C(Cc1ccccc1)N1[C@H]2CC[C@@H]1c1cnc(-c3ccc(F)cc3)nc1C2,inactive,–
Cn1nc(-c2ccc(F)cc2)cc1[C@H]1CN2CC[C@H]1C[C@@H]2CNCc1ccccn1,inactive,–
CC(CNc1ccc([N+](=O)[O-])c2cnccc12)c1ccccc1 (stereo not given),inactive,–
c1cncc(CNCCc2c[nH]c3ccccc23)c1,inactive,–
COc1cc2c(cc1Oc1cccc(N(C)C)c1)NC(=O)C21CCN(c2cnccn2)CC1,inactive,–
C#C[C@H]1CN2CC[C@H]1C[C@@H]2CNC(=O)C1CC1,inactive,–
ClCc1cccnc1,11.2 µM (active),–

SMILES,Potency,"activity change, negative = inhibition"
Cc1ccc(-n2c(/C=C/c3cccc(C(F)(F)F)c3)nc3ccccc3c2=O)cc1,inactive,–
O=c1c2ccccc2nc(/C=C/c2ccco2)n1-c1ccccc1O,35.5 µM (active),–
O=C(Nc1ccccc1)[C@H]1CN2CCC1C[C@@H]2Cn1cc(CO)nn1 (stereo not given in full),inactive,–
COC(=O)[C@@H]1[C@@H](CO)[C@@H]2Cn3c(ccc(Br)c3=O)[C@H]1N2C(=O)c1cnccn1,inactive,–
O=C(c1ccc2c(c1)CCO2)N1C[C@@H](c2ccc(F)cc2)[C@@H]2[C@H]1C1CCN2CC1,inactive,–
Cc1nc(C)c(C(=O)N2[C@H]3CC[C@@H]2c2cnc(-c4ccccc4)nc2C3)s1,inactive,–
c1ccc2sc(SNC3CCCCC3)nc2c1,28.2 µM (active),–
COc1ccc(/C=C\[N+](=O)[O-])c(OC)c1,inactive,–
Cc1noc(C(C)N2CCN(C(=O)Cc3ccccc3)CC2)n1 (stereo not given),inactive,–
COC(=O)C1=C(c2ccc3ccccc3c2)C[C@@H]2CC[C@H]1N2C(=O)NCCO,inactive,–
COc1cc2c(cc1Oc1cccc(N(C)C)c1)NC(=O)C21CCN(CCC(C)C)CC1,inactive,–
C=CCN(CC=C)C(=O)Nc1ccc(OCC)cc1,inactive,–
Cc1ncoc1C(=O)NCC1=C(c2cccc3ccccc23)C[C@@H]2CC[C@H]1N2Cc1ccco1,inactive,–
COc1ccc(-c2cc3c(cc2OC)C2(CCN(C(C)=O)CC2)C(=O)N3)cc1OC,inactive,–
OC(CNC1CCCCC1)c1ccccc1 (stereo not given),inactive,–
Cc1cc(N2CCNC[C@@H]2C)ccc1N1CC[C@H](O)C1,44.7 µM (active),–
COc1ccc(N2C(=O)/C(=C/c3ccco3)C(=O)NC2=S)cc1,8.91 µM (active),–
C[S+](=O)([O-])N1CCC2(CC1)CC(c1cccnc1)=NO2,–,5.92% [at 6.33 µM]
COc1nc2c(cc1CNC(=O)C1C(C)(C)C1(C)C)C(=O)N(C1CCCC1)C2,inactive,–
COC(=O)c1ccc(NC(=O)N2[C@H]3CC[C@@H]2c2cnc(-c4ccc(F)cc4)nc2C3)cc1,inactive,–
CCOC(=O)c1c(C)n(Cc2ccccc2Cl)c2ccc(O)cc12,20 µM (active),–
CN(C)C(=O)Oc1ccc2c(=O)c(-c3ccc(Br)cc3)c(C(F)(F)F)oc2c1,inactive,–
